MOR-DOR inv ag: inverse agonist of human OPRM1-OPRD1 heterodimerization. P35372+P41143. cell-based MOR-DOR heterodimer luminescence, inverse agonism. inhibition, % at 9.3 µM. hit rate 0.21% among 340,000. AID 504357; in the data active = inhibition above about 22%, passing the limit was not always enough;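 note: 0% = cells with DMSO and 100% = wells without cells with DMSO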
HTR5A ag ctr: HTR5A agonism, opioid heterodimer counter-screen; P47898; hit rate 0.61% among 340,000; AID 504692; activation, % at 9.3 µM; HTR5A agonist assay, luminescence, cell-based; in the data active = activation mostly above about 9.5%, no sharp cut-off; inactive = mostly below about 7.6%;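 note: 0% = cells with vehicle only and 100% = reference agonist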
MOR-DOR ag: OPRM1-OPRD1 heterodimerization agonism; hit rate 0.3% among 340,000; cells, luminescence; P35372+P41143; activation, % at 9.3 µM; AID 504326; in the data active = activation above about 18%;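 note: 0% = vehicle-treated cells and 100% = reference agonist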
HTR5A inv ctr: HTR5A inverse agonism, opioid heterodimer counter-screen. P47898. HTR5A cell line, luminescence. inhibition, % at 9.3 µM. hit rate 0.083% among 340,000; in the data active = inhibition mostly above about 23%, no sharp cut-off; inactive = mostly below about 18%;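 note: 0% = cells with DMSO and 100% = no-cell wells with DMSO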
Active calls of the source: *. Shown are actives, neighbours in structure and some others; about 1.1% of the full set was active somewhere.

SMILES	MOR-DOR inv ag	HTR5A ag ctr	MOR-DOR ag	HTR5A inv ctr
COc1ccc(Cc2nnc(SCc3c(C)noc3C)n2C2CCCCC2)cc1OC	-6.2	12.0*	1.0	-59.0
COc1ccccc1N(C(=O)CNC(=O)c1ccco1)C(C(=O)NC1CCCCC1)c1ccncc1 (stereo not drawn)	13.5	0.5	-2.2	1.4
O=C1C=CC(=O)c2c(O)c(N3CCN(CCO)CC3)c(Cl)c(O)c21	-109.1	-2.9	21.2*	11.3
Cc1ccc(-n2[nH]c(C)c(C=Nc3ccc4[nH]c(=O)[nH]c4c3)c2=O)cc1C	-114.5	22.2*	24.9*	-42.3
CN(C1CCS(=O)(=O)C1)S(=O)(=O)c1ccccc1[N+](=O)[O-] (stereo not drawn)	0.6	11.1*	-0.1	-30.6
CCCCOc1ccccc1C(=O)N(Cc1ccc(C)o1)C1CCS(=O)(=O)C1 (stereo not drawn)	9.2	4.9	-1.7	-20.0
Cc1cc(NC(=O)COc2ccc3ccccc3c2Br)no1	-12.9	11.9*	2.5	-43.1
COc1ccc(C2CC(=O)CCN2S(=O)(=O)c2ccc(C)cc2)cc1 (stereo not drawn)	14.2	-2.5	-3.0	8.4
CCCCCCC[C@@H](C/C=C/CCC(=O)N(C)C/C(=C/Cl)C/C(=C\C(=O)N1C[C@H](O)CC1=O)OC)OC	-0.1	3.6	0.0	-13.4
CCOC(=O)CNc1nc(Cl)nc(Nc2ccc(C)cc2)n1	-17.6	13.8*	3.5	6.3
COc1cc(/C=N/N=C(N)N)ccc1OCc1ccc(Cl)cc1	-54.8	10.5*	7.6	-27.9
CCCc1nc2ccc(NC(C)=O)cc2c(=O)n1Cc1ccc(Cl)cc1	-2.1	10.2*	0.4	-26.8
N/C(=N\OC(=O)/C=C/c1ccc(Br)cc1)c1ccccn1	-12.6	10.4*	2.5	-2.9
O=S(=O)(c1ccc2c(c1)C(O)c1ccccc1CC2)C(F)(F)F (stereo not drawn)	-39.3	13.3*	6.9	-32.1
COc1ccc(-n2c(N)c(C(=O)NCC3CCCO3)sc2=S)cc1 (stereo not drawn)	-13.6	5.3	2.7	-24.1
Cc1cc(C)nc(NNS(=O)(=O)c2c(C)cc(C(C)(C)C)cc2C)n1	25.2	-5.1	-4.8	12.4
CCCc1cc(=O)oc2cc(OC(C)C(=O)NC3CC(C)(C)NC(C)(C)C3)ccc12 (stereo not drawn)	13.4	-2.1	-2.6	-26.9
O=C(NCCc1ccccc1O)c1cc2c(cc1[N+](=O)[O-])OCO2	10.8	4.0	-2.5	-15.2
Cc1cccc2c1N(CCCOc1ccccc1)C(=O)C2=O	26.0	-3.4	-4.5	-22.5
O=C1NC2(CCCCC2)C(=O)N1CC(=O)N1CCc2ccccc21	1.6	11.2*	-0.3	-40.1
CCN(CC)S(=O)(=O)c1ccc(C(=O)Nc2cc(S(=O)(=O)N3CCOCC3)ccc2N2CCN(C)CC2)cc1	17.9	-2.4	-3.4	8.8
Clc1ccccc1CN1CCN(CCCc2ccccc2)CC1	-42.0	-2.5	9.0	6.8
CC(=O)NCC1CCCN(Cc2cn(-c3ccccc3)nc2-c2ccc3c(c2)OCO3)C1 (stereo not drawn)	9.8	2.3	-2.2	-5.3
Cc1c(Cl)cccc1NC(=O)c1cccc(NC(=O)CCC(=O)O)c1	11.1	12.0*	-2.6	16.4
O=C(Nc1cccc(C(=O)N2CCCCC2)c1)C1CCCCC1	0.5	3.6	-0.1	-12.3
SMILES	MOR-DOR inv ag	HTR5A ag ctr	MOR-DOR ag	HTR5A inv ctr
O=C(NCc1ccc(F)cc1)c1noc2c1CCCCC2	-21.9	14.2*	3.9	-6.1
Cc1cc(C)c(S(=O)(=O)/N=C2/C=C(Sc3ncn[nH]3)C(=O)c3ccccc32)cc1C	-102.2	3.7	19.7*	-5.2
O=C(O)c1ccc2nc(-c3ccco3)c(-c3ccco3)nc2c1	-18.8	-0.4	4.0	5.6
COc1ccc(C(CNC(=O)C2CC2)N(C)C)cc1 (stereo not drawn)	3.6	-4.9	-0.9	12.5
Cc1nc2ccc(NC(=O)[C@@H](NC(=O)c3c(F)cccc3F)C(C)C)cc2s1	12.3	-0.1	-3.0	0.3
O[C@@H](c1cc(C(F)(F)F)nc2c(C(F)(F)F)cccc12)[C@H]1CCCCN1	-114.0	15.4	20.6*	17.7
COc1ccc(C)c2sc(N(CCCN(C)C)C(=O)c3ccc(S(=O)(=O)N4CCc5ccccc5C4)cc3)nc12	-148.2	21.4*	30.4*	-18.5
CCC(=O)NC(c1ccc(OC)cc1)c1c(O)ccc2ccccc12 (stereo not drawn)	10.3	6.9	-1.4	-19.0
O=C(CCN1C(=O)/C(=C/c2ccccc2F)SC1=S)NCCCN1CCOCC1	0.9	12.8*	-0.1	-5.3
CCOC(=O)N1CCN(CC(O)COc2c(C)cc(C)cc2C)CC1 (stereo not drawn)	7.3	-2.3	-1.5	9.0
Cc1cccc(C)c1NC(=O)CNC(=O)C(Cc1ccccc1)NC(=O)c1ccccc1 (stereo not drawn)	2.7	12.6*	-0.5	-46.2
Fc1ccc(Br)cc1C1C=C(c2ccc(Br)s2)Nc2ncnn21 (stereo not drawn)	1.4	17.2*	-0.2	0.8
NC[C@H](Cc1ccccc1)NCCCCC1CCCCC1	-4.0	-1.4	0.7	-13.8
Cc1csc(SCC(=O)N(C)c2c(N)n(Cc3ccccc3)c(=O)[nH]c2=O)n1	9.9	11.6*	-2.1	-31.7
CC(=O)Nc1cc(OC(C)=O)c2nonc2c1OC(C)=O	-133.6	10.5	22.9*	-11.3
CCCC1(c2ccccc2)NC(=O)N(CC(=O)Nc2cc(C)ccc2OC)C1=O (stereo not drawn)	9.0	4.1	-1.6	-9.9
CC1(C)C(=O)C=CC(=O)C(C)(C)C(=O)C=CC(=O)C(C)(C)C2=CC=C(O2)C(C)(C)C(=O)C=CC1=O	-12.4	-2.1	2.4	8.0
COc1ccc(OC)c(NP2(=O)OCC(C)([N+](=O)[O-])CO2)c1 (stereo not drawn)	4.8	-0.7	-0.9	2.8
Cc1ccc(C(=O)N/N=C/c2cc(Br)ccc2O)cn1	-4.6	10.3*	1.0	-38.2
O=C(CCc1ccccc1)NC(c1cccs1)c1cc(Cl)c2cccnc2c1O (stereo not drawn)	-17.2	12.9*	3.4	-36.9
O=C(NCCNc1ccc([N+](=O)[O-])cc1C(F)(F)F)c1cccc(F)c1	-9.3	13.8*	1.8	5.5
CC(=O)c1ccc(NC(=O)CN2CCOCC2)cc1	5.5	-1.3	-1.2	5.0
O=S(=O)(c1ccc(Br)cc1Cl)N1CCN(CCO)CC1	17.8	1.8	-3.8	-7.8
CCOC(=O)c1nnn(-c2nonc2N)c1COc1ccccc1	-18.8	11.0*	3.3	-11.0
COc1ccc(NC(=O)CNc2cccc(S(=O)(=O)N3CCCCCC3)c2)c([N+](=O)[O-])c1	-2.1	-1.1	0.5	17.9
N#Cc1ccccc1OCC(=O)NC(=O)NC1CCS(=O)(=O)C1 (stereo not drawn)	10.8	-3.5	-2.7	-4.0
